Reference: PubChem BioAssay (Tox21)
Values joined by “and” are separate entries in the source; they are usually repeats but may differ in a detail not shown here. Equal entries are not always repeated. Records with an inconclusive call do not appear. Active and inactive are the calls of the source. Calls come from the whole dose curve; as a rule, active = well fitted inhibition curve with a large enough effect in the signal ratio in the repeat runs, with a control signal flat; inconclusive = weak or mixed curves, or effect the other way; inactive = flat fitted curve, though single readings scatter; the % refers to the signal ratio.
% is set by controls: 0 for no effect and ±100 for the full control effect; potency is the fitted concentration of half-maximal effect.

What follows are compounds tested against D(2) dopamine receptor (Homo sapiens) (UniProt P14416) (assay: Dopamine D2 receptor (DRD2) small molecule antagonists, cell-based qHTS assay (AID 1963595)). Details: HEK293-DRD2 cAMP HTRF antagonist mode; series mostly up to 92.4 µM; activity change, negative = inhibition: at the top concentration.
Sequence of D(2) dopamine receptor (Homo sapiens) (P14416 whole entry, looked up): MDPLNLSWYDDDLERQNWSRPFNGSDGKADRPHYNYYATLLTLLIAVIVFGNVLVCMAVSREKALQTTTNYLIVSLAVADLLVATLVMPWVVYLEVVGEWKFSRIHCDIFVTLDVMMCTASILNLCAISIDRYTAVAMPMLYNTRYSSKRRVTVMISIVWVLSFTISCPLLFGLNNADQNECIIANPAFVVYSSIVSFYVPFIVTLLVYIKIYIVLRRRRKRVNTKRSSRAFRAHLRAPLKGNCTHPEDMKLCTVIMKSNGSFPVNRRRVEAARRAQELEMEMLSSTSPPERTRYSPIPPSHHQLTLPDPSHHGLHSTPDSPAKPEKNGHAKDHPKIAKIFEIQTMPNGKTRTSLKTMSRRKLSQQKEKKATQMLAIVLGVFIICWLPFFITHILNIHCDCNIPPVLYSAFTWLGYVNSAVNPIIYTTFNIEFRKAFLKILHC
Excerpt: National Center for Advancing Translational Sciences [NCATS]
Division of Preclinical Innovation [DPI]
U.S. Environmental Protection Agency [EPA]
National Institutes of Environmental Health Sciences [NIEHS]
National Toxicology Program [NTP]
U.S. Food and Drug Administration [FDA]
DRD2 is the D2 subtype of the dopamine receptor, which is coupled to Gi subtype of G protein-coupled receptor. This G protein-coupled receptor inhibits adenylyl cyclase activity. The DRD2-HEK293 cell line stably expressing D2 dopamine receptor can be used for screening agonists and antagonists of interactions between D2 and its ligands. The Hek293-DRD2 cAMP assay is based on HTRF technology. It measures changes of cAMP accumulation in response to Gi coupled GPCR activation or inhibition.
Tox21 Assay Protocol Summary:
DRD2-Hek293 cells were dispensed at 600 cells/3uL/well in 1536-well white plates using a Multidrop Dispenser. After the assay plates were incubated at a 37 C/5% CO2 incubator for 24 h, 1 uL of Ro20-1724 at final concentration of 0.1 mM was transferred to the assay plate by a Flying Reagent Dispenser. Following Ro20-1724 addition, 23 nL of compound dissolved in DMSO, positive controls or DMSO only was added to the assay plates via Wako pintool station. The assay plates were incubated at room temperature for 10 min. Next, 1 uL of mixture of NKH477 (final concentration at 200 nM) and quinpirole (final concentration at 12 nM) was added into the plates. After the assay plates were incubated at room temperature for an additional 30 min, 2.5 ul/well of cAMP-d2 and 2.5 ul/well of anti-cAMP-cryptate were added respectively into the assay plates using a Flying Reagent Dispenser. The plates were incubated at room temperature for 1 h. The fluorescence intensity in the plates was measured at 340 nm excitation and 665 & 620 nm emission by an Envision plate reader.
In the case of N#CSCSC#N, the Potency is reported as 27.9 µM (active) and 27 µM (active). For O=C(CCl)c1ccccc1, the Potency was “inactive”. c1ccc2sc(SNC3CCCCC3)nc2c1 was tested, and the Potency was “inactive”. NC1(c2ccccc2)CCCCC1 was tested, and the “activity change, negative = inhibition” value was -0.0306% (inactive). With CC1(C)[C@H](C(=O)O[C@H](C#N)c2cccc(Oc3ccccc3)c2)[C@@H]1/C=C(\Cl)C(F)(F)F the Potency was “inactive”. For COP(=O)(OC)OC=C(Cl)Cl, the Potency was “inactive”. For C1CN2CCC1CC2, the “activity change, negative = inhibition” value was 3.82% [at 42.5 µM] (inactive). With CS(=O)(=O)Cl the “activity change, negative = inhibition” value was 11.3% (inactive). CCCC[N+]1(C)CCCC1 was tested, and the Potency was “inactive”. With CCN(CC)C1CCCCC1 the “activity change, negative = inhibition” value was 9.46% (inactive). For O=[N+]([O-])c1c(Cl)c(Cl)c(Cl)c(Cl)c1Cl, the Potency was “inactive”. For Cc1ccc(-c2nc3ccc(C)cn3c2CC(=O)N(C)C)cc1, the “activity change, negative = inhibition” value was -0.826% [at 42.5 µM] (inactive). Cc1ccc2c(C)cccc2c1 was tested, and the “activity change, negative = inhibition” value was -3.31% (inactive). With CCC(CC)Nc1c([N+](=O)[O-])cc(C)c(C)c1[N+](=O)[O-] the “activity change, negative = inhibition” value was 1.13% (inactive). For CC(C)(O)C(=O)Nc1ccc([N+](=O)[O-])c(C(F)(F)F)c1, the Potency was “inactive”. CCCCCCCCCCCCCCn1cc[n+](C)c1 was tested, and the “activity change, negative = inhibition” value was -20.8% (inactive). In the case of Cc1cccc(N)c1C, the Potency is reported as “inactive”. With Cc1ccc([N+](=O)[O-])cc1 the Potency was “inactive”. In the case of C=CC(=O)OCC(C)C, the “activity change, negative = inhibition” value is reported as -4.56% (inactive). In the case of CCOP(=S)(OCC)SCCSCC, the Potency is reported as “inactive”. For CCN(C)N=O, the “activity change, negative = inhibition” value was 2.06% (inactive). For CCCCCCCCC(=O)NCc1ccc(O)c(OC)c1, the Potency was “inactive”. In the case of COP(=O)(O)OC, the “activity change, negative = inhibition” value is reported as 8.72% (inactive). With CCOP(OCC)OCC the Potency was “inactive”. For CN(C)CCc1ccc(O)cc1, the “activity change, negative = inhibition” value was 1.34% [at 42.5 µM] (inactive). For CC(Cl)C(=O)O (stereo not given), the “activity change, negative = inhibition” value was -3.7% (inactive). With OCCCCO the Potency was “inactive”. With CCCCOCCOP(=O)(OCCOCCCC)OCCOCCCC the Potency was “inactive”. For COc1nc(C)nc(NC(=O)NS(=O)(=O)c2ccccc2Cl)n1, the “activity change, negative = inhibition” value was 0.614% (inactive). In the case of N#Cc1ccc(Cl)cc1, the “activity change, negative = inhibition” value is reported as -5.52% (inactive). For O=S(=O)(O)C(F)(F)C(F)(F)C(F)(F)C(F)(F)C(F)(F)C(F)(F)F, the “activity change, negative = inhibition” value was -1.37% (inactive). With CCCCCCCCCc1ccc(O)cc1 the Potency was “inactive”. For Nc1cnn(-c2ccccc2)c(=O)c1Cl, the “activity change, negative = inhibition” value was 0.67% (inactive). For CCOC(=O)C(c1c(O)c2ccccc2oc1=O)c1c(O)c2ccccc2oc1=O, the “activity change, negative = inhibition” value was 1.67% [at 42.5 µM] (inactive). With CCCCOP(=O)(CCCC)OCCCC the “activity change, negative = inhibition” value was -11.1% (inactive). With O=P(O)(Oc1ccccc1)Oc1ccccc1 the “activity change, negative = inhibition” value was -1.33% (inactive). With CNC(=O)Oc1cccc2ccccc12 the Potency was “inactive”. CC(Cl)Cl was tested, and the “activity change, negative = inhibition” value was 12% (inactive). CN(CCO)CCO was tested, and the “activity change, negative = inhibition” value was 1.99% (inactive). For Cc1ccc2c(c1N)C(=O)c1ccccc1C2=O, the Potency was “inactive”.
